Measured values published in the supplement of paper PMC9446081.
± gives the standard deviation of the averaged measurements.

Each compound was assayed on DNA gyrase (assay: relative enzymatic activity vs untreated control (fraction); higher = less inhibition). Details: 100 µM; incubation time: 2 h at 37 C.
Procedure: (§1)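 In vitro enzymatic inhibition assays (ProFoldin kits) for 12 purified essential E. coli enzymes or complexes, each treated with 218 active antibacterial compounds at 100 µM for 2 h at 37°C. Read-outs were fluorescence or absorbance (phosphate detection, dye binding), converted to activity via standard curves and expressed relative to untreated DMSO controls.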

Structure (SMILES) | relative enzymatic activity
Cc1cn(C2CC(N=[N+]=[N-])C(CO)O2)c(=O)[nH]c1=O (stereo not drawn) | 0.801 ± 0.34
CCOC(=O)OC(C)OC(=O)C1N2C(=O)C(NC(=O)C(N)c3ccccc3)C2SC1(C)C.Cl (stereo not drawn) | 0.992 ± 0.22
Cn1nnnc1SCC1=C(C(=O)[O-])N2C(=O)C(NC(=O)C(O)c3ccccc3)C2SC1.[Na+] (stereo not drawn) | 0.841 ± 0.26
CNC1C(OC2C(OC3C(O)C(O)C(NC(=N)N)C(O)C3NC(=N)N)OC(C)C2(O)CO)OC(CO)C(O)C1O.O=S(=O)(O)O (stereo not drawn) | 0.78 ± 0.53
CON=C(C(=O)NC1C(=O)N2C(C(=O)OCOC(=O)C(C)(C)C)=C(C=Cc3scnc3C)CSC12)c1csc(N)n1 (stereo not drawn) | 0.894 ± 0.26
COC1(NC(=O)C(C(=O)[O-])c2ccc(O)cc2)C(=O)N2C(C(=O)[O-])=C(CSc3nnnn3C)COC21.[Na+].[Na+] (stereo not drawn) | 1.04 ± 0.15
Nc1c2ccccc2nc2ccccc12 | 0.766 ± 0.37
O=C1OC(=O)[C@H]2[C@@H]1[C@H]1CC[C@H]2O1 | 0.864 ± 0.32
CC(=O)On1cc(F)c(=O)[nH]c1=O | 0.636 ± 0.53
N[C@@H](C(=O)N[C@@H]1C(=O)N2C(C(=O)O)=C(Cl)CS[C@H]12)c1ccccc1 | 0.759 ± 0.31
CC1(C)S[C@@H]2[C@H](NC(=O)[C@H](NC(=O)N3CCNC3=O)c3ccccc3)C(=O)N2[C@H]1C(=O)O | 0.794 ± 0.35
COc1ccc(Cc2cnc(N)nc2N)cc1OC | 0.752 ± 0.41
CN1CCN(c2c(F)cc3c(=O)c(C(=O)O)cn4c3c2OCN4C)CC1 | 0.115 ± 0.16
O=C(O)c1cn(C2CC2)c2cc(N3CCNCC3)c(F)cc2c1=O | 0.0423 ± 0.06
COc1cc(Cc2cnc(N)nc2N)cc(OC)c1OC | 0.772 ± 0.45
C[C@H]1[C@H](NC(=O)/C(=N\OC(C)(C)C(=O)O)c2csc(N)n2)C(=O)N1S(=O)(=O)O | 0.898 ± 0.25
CC(N)O.Cc1cc(CC(C)CC(C)(C)C)n(O)c(=O)c1 (stereo not drawn) | 0.964 ± 0.11
COc1cc2c(cc1OC)C(=O)C(CC1CCN(Cc3ccccc3)CC1)C2.Cl (stereo not drawn) | 0.363 ± 0.072
CON=C(C(=O)NC1C(=O)N2C(C(=O)O)=C(C[N+]3(C)CCCC3)CSC12)c1csc(N)n1.[Cl-] (stereo not drawn) | 0.384 ± 0.0047
CCn1cc(C(=O)O)c(=O)c2cc(F)c(N3CCNC(C)C3)c(F)c21.Cl (stereo not drawn) | 0.0253 ± 0.036

Structure (SMILES) | relative enzymatic activity
O=c1[nH]c(=O)n(C2CC(O)C(CO)O2)cc1F (stereo not drawn) | 0.98 ± 0.053
CN(C)c1ccc(O)c2c1CC1CC3C(N(C)C)C(O)=C(C(N)=O)C(=O)C3(O)C(O)=C1C2=O.Cl (stereo not drawn) | 0.541 ± 0.071
C=C1c2cccc(O)c2C(=O)C2=C(O)C3(O)C(=O)C(C(N)=O)=C(O)C(N(C)C)C3C(O)C12.Cl (stereo not drawn) | 0.0714 ± 0.1
CO/N=C(\C(=O)N[C@@H]1C(=O)N2C(C(=O)O)=C(CSc3nnnn3C)CS[C@H]12)c1csc(N)n1 | 1.08 ± 0.03
Nc1nc(C(=CCC(=O)O)C(=O)NC2C(=O)N3C(C(=O)O)=CCSC23)cs1 (stereo not drawn) | 0.16 ± 0.14
NCCONC(=O)[C@@H]1CC[C@@H]2CN1C(=O)N2OS(=O)(=O)O | 0.796 ± 0.34
CC[C@H]1OC(=O)C[C@@H](O)[C@H](C)[C@@H](O[C@@H]2O[C@H](C)C[C@H](N(C)C)[C@H]2O)[C@@H](CC=O)C[C@@H](C)C(=O)/C=C/[C@]2(C)O[C@H]2[C@@H]1C | 0.781 ± 0.33
N[C@@H](C(=O)N[C@@H]1C(=O)N2C(C(=O)O)=C(Cl)CC[C@H]12)c1ccccc1 | 0.732 ± 0.43
CO/N=C(\C(=O)N[C@@H]1C(=O)N2C(C(=O)O)=C(C)CS[C@H]12)c1csc(N)n1 | 0.614 ± 0.47
NCC1OC(OC2C(N)CC(N)C(OC3OC(CO)C(O)C(N)C3O)C2O)C(N)CC1O (stereo not drawn) | 1.2 ± 0.12
NC(=O)N/N=C/c1ccc([N+](=O)[O-])o1 | 0.691 ± 0.48
Cc1nnc(SCC2=C(C(=O)[O-])N3C(=O)C(NC(=O)Cn4cnnn4)C3SC2)s1.[Na+] (stereo not drawn) | 1.26 ± 0.15
CCC=C(C(=O)NC1C(=O)N2C(C(=O)OCOC(=O)C(C)(C)C)=C(COC(N)=O)CSC12)c1csc(N)n1.Cl (stereo not drawn) | 0.924 ± 0.071
CC(O)C1C(=O)N2C(C(=O)O)=C(SC3CNC(C(=O)N(C)C)C3)C(C)C12 (stereo not drawn) | 0.734 ± 0.42
CN(C)C1C(O)=C(C(N)=O)C(=O)C2(O)C(O)=C3C(=O)c4c(O)cccc4C(C)(O)C3CC12.Cl (stereo not drawn) | 0.904 ± 0.27
Cc1cc(=O)c(C(=O)N[C@@H](C(=O)N[C@@H]2C(=O)N3C(C(=O)O)=C(CSc4nnnn4C)CS[C@H]23)c2ccc(O)cc2)c[nH]1 | 0.759 ± 0.035
CCN1CCN(C(=O)NC(C(=O)NC2C(=O)N3C(C(=O)O)=C(CSc4nnnn4C)CSC23)c2ccc(O)cc2)C(=O)C1=O (stereo not drawn) | 0.414 ± 0.27
Nc1nc(/C(=N/O)C(=O)N[C@@H]2C(=O)N3C(C(=O)O)=C(/C=C4\CCN([C@@H]5CCNC5)C4=O)CS[C@H]23)ns1 | 0.279 ± 0.18
CC(NCCCc1cccc(C(F)(F)F)c1)c1cccc2ccccc12.Cl (stereo not drawn) | 1.09 ± 0.12

These compounds were tested against DNA helicase (UniProt P0ACB1) in the same assay as above. Details: 100 µM; incubation time: 2 h at 37 C.
Chain of DNA helicase (P0ACB1 whole entry): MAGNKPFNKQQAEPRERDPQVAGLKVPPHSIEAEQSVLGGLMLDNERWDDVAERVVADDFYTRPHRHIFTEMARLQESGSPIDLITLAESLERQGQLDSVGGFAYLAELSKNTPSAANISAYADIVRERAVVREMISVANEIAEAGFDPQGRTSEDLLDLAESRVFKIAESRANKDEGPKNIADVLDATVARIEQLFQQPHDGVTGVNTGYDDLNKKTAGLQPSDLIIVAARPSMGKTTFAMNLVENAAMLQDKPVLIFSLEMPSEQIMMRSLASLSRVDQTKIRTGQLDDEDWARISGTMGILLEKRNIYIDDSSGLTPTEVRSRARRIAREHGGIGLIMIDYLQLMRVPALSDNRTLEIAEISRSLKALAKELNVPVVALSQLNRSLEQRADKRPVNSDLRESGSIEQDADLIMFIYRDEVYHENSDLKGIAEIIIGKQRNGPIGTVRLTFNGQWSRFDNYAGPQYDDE
Procedure: as §1

Structure (SMILES) | relative enzymatic activity
Cc1cn(C2CC(N=[N+]=[N-])C(CO)O2)c(=O)[nH]c1=O (stereo not drawn) | 0.472 ± 0.1
CCOC(=O)OC(C)OC(=O)C1N2C(=O)C(NC(=O)C(N)c3ccccc3)C2SC1(C)C.Cl (stereo not drawn) | 0.463 ± 0.04
Cn1nnnc1SCC1=C(C(=O)[O-])N2C(=O)C(NC(=O)C(O)c3ccccc3)C2SC1.[Na+] (stereo not drawn) | 0.638 ± 0.12
CNC1C(OC2C(OC3C(O)C(O)C(NC(=N)N)C(O)C3NC(=N)N)OC(C)C2(O)CO)OC(CO)C(O)C1O.O=S(=O)(O)O (stereo not drawn) | 0.565 ± 0.13
CON=C(C(=O)NC1C(=O)N2C(C(=O)OCOC(=O)C(C)(C)C)=C(C=Cc3scnc3C)CSC12)c1csc(N)n1 (stereo not drawn) | 0.379 ± 0.064
COC1(NC(=O)C(C(=O)[O-])c2ccc(O)cc2)C(=O)N2C(C(=O)[O-])=C(CSc3nnnn3C)COC21.[Na+].[Na+] (stereo not drawn) | 0.607 ± 0.17
Nc1c2ccccc2nc2ccccc12 | 0.595 ± 0.097
O=C1OC(=O)[C@H]2[C@@H]1[C@H]1CC[C@H]2O1 | 0.551 ± 0.09
CC(=O)On1cc(F)c(=O)[nH]c1=O | 0.603 ± 0.23
N[C@@H](C(=O)N[C@@H]1C(=O)N2C(C(=O)O)=C(Cl)CS[C@H]12)c1ccccc1 | 0.537 ± 0.076
CC1(C)S[C@@H]2[C@H](NC(=O)[C@H](NC(=O)N3CCNC3=O)c3ccccc3)C(=O)N2[C@H]1C(=O)O | 0.76 ± 0.44
COc1ccc(Cc2cnc(N)nc2N)cc1OC | 0.508 ± 0.059
CN1CCN(c2c(F)cc3c(=O)c(C(=O)O)cn4c3c2OCN4C)CC1 | 0.53713 ± 0.00022
O=C(O)c1cn(C2CC2)c2cc(N3CCNCC3)c(F)cc2c1=O | 0.645 ± 0.22
COc1cc(Cc2cnc(N)nc2N)cc(OC)c1OC | 0.617 ± 0.18
C[C@H]1[C@H](NC(=O)/C(=N\OC(C)(C)C(=O)O)c2csc(N)n2)C(=O)N1S(=O)(=O)O | 0.534 ± 0.15
CC(N)O.Cc1cc(CC(C)CC(C)(C)C)n(O)c(=O)c1 (stereo not drawn) | 0.621 ± 0.26
COc1cc2c(cc1OC)C(=O)C(CC1CCN(Cc3ccccc3)CC1)C2.Cl (stereo not drawn) | 0.802 ± 0.32
CON=C(C(=O)NC1C(=O)N2C(C(=O)O)=C(C[N+]3(C)CCCC3)CSC12)c1csc(N)n1.[Cl-] (stereo not drawn) | 0.431 ± 0.059
CCn1cc(C(=O)O)c(=O)c2cc(F)c(N3CCNC(C)C3)c(F)c21.Cl (stereo not drawn) | 0.786 ± 0.38

Structure (SMILES) | relative enzymatic activity
O=c1[nH]c(=O)n(C2CC(O)C(CO)O2)cc1F (stereo not drawn) | 0.557 ± 0.14
CN(C)c1ccc(O)c2c1CC1CC3C(N(C)C)C(O)=C(C(N)=O)C(=O)C3(O)C(O)=C1C2=O.Cl (stereo not drawn) | 0.129 ± 0.0081
C=C1c2cccc(O)c2C(=O)C2=C(O)C3(O)C(=O)C(C(N)=O)=C(O)C(N(C)C)C3C(O)C12.Cl (stereo not drawn) | 0.143 ± 0.031
CO/N=C(\C(=O)N[C@@H]1C(=O)N2C(C(=O)O)=C(CSc3nnnn3C)CS[C@H]12)c1csc(N)n1 | 0.544 ± 0.23
Nc1nc(C(=CCC(=O)O)C(=O)NC2C(=O)N3C(C(=O)O)=CCSC23)cs1 (stereo not drawn) | 0.257 ± 0.0059
NCCONC(=O)[C@@H]1CC[C@@H]2CN1C(=O)N2OS(=O)(=O)O | 0.527 ± 0.074
CC[C@H]1OC(=O)C[C@@H](O)[C@H](C)[C@@H](O[C@@H]2O[C@H](C)C[C@H](N(C)C)[C@H]2O)[C@@H](CC=O)C[C@@H](C)C(=O)/C=C/[C@]2(C)O[C@H]2[C@@H]1C | 0.296 ± 0.13
N[C@@H](C(=O)N[C@@H]1C(=O)N2C(C(=O)O)=C(Cl)CC[C@H]12)c1ccccc1 | 0.524 ± 0.089
CO/N=C(\C(=O)N[C@@H]1C(=O)N2C(C(=O)O)=C(C)CS[C@H]12)c1csc(N)n1 | 0.628 ± 0.2
NCC1OC(OC2C(N)CC(N)C(OC3OC(CO)C(O)C(N)C3O)C2O)C(N)CC1O (stereo not drawn) | 0.45 ± 0.37
NC(=O)N/N=C/c1ccc([N+](=O)[O-])o1 | 0.657 ± 0.29
Cc1nnc(SCC2=C(C(=O)[O-])N3C(=O)C(NC(=O)Cn4cnnn4)C3SC2)s1.[Na+] (stereo not drawn) | 0.672 ± 0.26
CCC=C(C(=O)NC1C(=O)N2C(C(=O)OCOC(=O)C(C)(C)C)=C(COC(N)=O)CSC12)c1csc(N)n1.Cl (stereo not drawn) | 0.354 ± 0.016
CC(O)C1C(=O)N2C(C(=O)O)=C(SC3CNC(C(=O)N(C)C)C3)C(C)C12 (stereo not drawn) | 0.994 ± 0.1
CN(C)C1C(O)=C(C(N)=O)C(=O)C2(O)C(O)=C3C(=O)c4c(O)cccc4C(C)(O)C3CC12.Cl (stereo not drawn) | 0.696 ± 0.28
Cc1cc(=O)c(C(=O)N[C@@H](C(=O)N[C@@H]2C(=O)N3C(C(=O)O)=C(CSc4nnnn4C)CS[C@H]23)c2ccc(O)cc2)c[nH]1 | 0.278 ± 0.28
CCN1CCN(C(=O)NC(C(=O)NC2C(=O)N3C(C(=O)O)=C(CSc4nnnn4C)CSC23)c2ccc(O)cc2)C(=O)C1=O (stereo not drawn) | 0.636 ± 0.11
Nc1nc(/C(=N/O)C(=O)N[C@@H]2C(=O)N3C(C(=O)O)=C(/C=C4\CCN([C@@H]5CCNC5)C4=O)CS[C@H]23)ns1 | 0.389 ± 0.35
CC(NCCCc1cccc(C(F)(F)F)c1)c1cccc2ccccc12.Cl (stereo not drawn) | 0.434 ± 0.07
